Reference: PubChem BioAssay (NCATS)
Unmarked numbers belong to inactive results. Records with an inconclusive call do not appear. Active and inactive are the calls of the source. Unless noted, the call rests on the fitted dose curve; in most records, active means well fitted curve in the direction sought with a large enough effect; inconclusive means small, poorly fitted or top-dose-only effect, or another doubt; inactive means no such curve, though single readings can be large; an effect the other way counts as inactive or inconclusive.

Assays:
[1] = target: Lysosomal acid glucosylceramidase (Homo sapiens) (UniProt P04062); assay: Glucocerebrosidase-p2 (AID 348; in the data active means potency below about 10 µM; further: potency means the concentration at half of the fitted maximal effect); settings: purified GBA, blue fluorogenic substrate, 40 min
Summary of the method: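 Compounds titrated from 0.6 nM upwards against 0.2 nM enzyme in pH 5.9 citric acid/KH2PO4, taurocholate, tween-20; blue fluorogenic substrate 80 uM, 40 min room temperature, stopped and read Ex 365/Em 440 for AC50.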

[2] = AP1 Signaling Pathway (AID 357; active means well fitted curve in either direction with a large enough effect, not every such curve was filed as active;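 further: ME-180 reporter cells stimulated with EGF at its EC50 level; on the % scale 0 is the no-effect control and ±100 the full control effect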); settings: ME-180 AP-1-bla reporter, EGF-induced, beta-lactamase ratio, 5 h; at 7.69 µM (top of the series) unless noted
Summary of the method: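 Read-out was the 460nm/530nm emission ratio (excitation 405nm) after CCF4 loading for 2.5 hours at room temperature. Cells carried an AP-1-driven beta-lactamase reporter, were stimulated with EC50 EGF plus compound for 5 hours, and AC50 values came from titrations.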

[3] = NFAT Signaling Pathway (AID 444; active means well fitted curve in either direction with a large enough effect, not every such curve was filed as active;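 further: carbachol stimulus at about its EC50 of 1 µM final; on the % scale 0 is the no-effect control and ±100 the full control effect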); settings: Jurkat NFAT-bla M1, carbachol, beta-lactamase ratio, 5 h; at 7.69 µM (top of the series) unless noted
Summary of the method: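 Jurkat cells carrying an NFAT-driven β-lactamase reporter and co-transfected muscarinic M1 receptor were treated with compound plus carbachol (1 uM final, an EC50 level) for 5 h at 37 °C. CCF4 loading followed for 1 h at RT; 460/530 nm ratio gave %activity.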

[4] = Stat Signaling Pathway (AID 446; active means well fitted curve in either direction with a large enough effect, not every such curve was filed as active;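 further: ME-180 cervical cancer cells given 40 pM IL-6 alongside compound; SIE-controlled beta-lactamase reporter measured as 460/530 nm FRET emission ratio; on the % scale 0 is the no-effect control and ±100 the full control effect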); settings: ME-180 SIE beta-lactamase reporter, IL-6 stimulated, 5 h; at 7.69 µM (top of the series) unless noted
Summary of the method: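 IL-6/STAT signaling read in ME-180 cells via an SIE beta-lactamase reporter. Stimulus was 40 pM IL-6 (its AC50) for 5 hrs, so both activation and inhibition register.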

[5] = target: Glucocorticoid receptor (Homo sapiens) (UniProt P04150); assay: GR-GFP Redistribution (AID 450;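 active means compounds whose dose series gives a full or clear partial fitted curve of increased nuclear translocation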; further: potency means the concentration at half of the fitted maximal effect); settings: U2OS GR-GFP nuclear translocation, laser cytometry, 2 h
[6] = target: Glucocorticoid receptor (Homo sapiens) (UniProt P04150); assay: GR-EFC Redistribution (AID 451; calls by dose curve; further: potency means the concentration at half of the fitted maximal effect); settings: CHO-K1 GR-EFC translocation, beta-gal luminescence, 2 h
Summary of the method: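 CHO-K1 cells stably expressing nuclear-localized β-gal enzyme acceptor and GR fused C-terminally to the enzyme donor fragment; ligand-driven nuclear translocation restores β-gal by complementation. Compounds titrated up to 46 uM final, 2 h at 37 °C; luminescence read.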

[7] = target: Dual specificity protein kinase CLK4 (Homo sapiens) (UniProt Q9HAZ1); assay: qHTS Assay for Inhibitors of CDC-like Kinase 4 (Kinase-Glo Assay) (AID 1770); settings: recombinant Clk4, Kinase-Glo ATP depletion luminescence; series mostly up to 66.7 µM; further: nearly all actives have a fitted effect of over 65% in size; further: potency means the concentration at half of the fitted maximal effect
Summary of the method: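 Readout: Kinase-Glo luminescence from ATP left after a 4.5 h room-temperature reaction of 25 nM Clk4 with 100 uM RS peptide and 1 uM ATP (final). Buffer: 25 mM Tris pH 7.5, 10 mM MgCl2.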

[8] = target: Dual specificity protein kinase CLK4 (Homo sapiens) (UniProt Q9HAZ1); assay: qHTS Assay for Inhibitors of CDC-like Kinase 4 (ADP-Glo Assay) (AID 1771); settings: recombinant CLK4, ADP-Glo luminescence; series mostly up to 80 µM; further: nearly all actives have a fitted effect of over 70% in size; further: potency means the concentration at half of the fitted maximal effect
Summary of the method: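 25 nM Clk4 with 100 uM RS repeat peptide and 1 uM ATP (final) in buffer with 2 mM MgCl2, 0.5 mM EGTA, 2.5 mM DTT, 0.01% Triton X-100; 1 h at room temperature; ADP-Glo luminescence for ADP formed.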

[9] = target: Dual specificity protein kinase CLK4 (Homo sapiens) (UniProt Q9HAZ1); assay: qHTS Assay for Inhibitors of CDC-like Kinase 4 (ADP-FP Assay) (AID 1795); settings: Transcreener ADP fluorescence polarization; series mostly up to 50 µM; further: nearly all actives have a fitted effect of over 60% in size; further: potency means the concentration at half of the fitted maximal effect
Summary of the method: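 FP readout: Orange Transcreener ADP2 tracer (4 nM) plus ADP antibody, read after 30 min at room temperature. Kinase step: 6.25 nM Clk4, 100 uM RS peptide, 1 uM ATP, pH 7.5, 1 h.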

[10] = target: Ubiquitin carboxyl-terminal hydrolase 1 (Homo sapiens) (UniProt O94782); assay: Inhibitors of USP1/UAF1: Pilot qHTS (AID 504865); settings: purified USP1/UAF1, Ub-rhodamine cleavage fluorescence; series mostly up to 54.9 µM; further: nearly all actives have a fitted effect of over 35% in size; further: potency means the concentration at half of the fitted maximal effect
Summary of the method: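 1nM USP1/UAF1 + cpd, 15 min RT; start w/ Ub-Rho 150nM final; kinetic FL 480/540 nm, 6 reads q60 s. Buffer 50mM HEPES pH 7.8, 0.5mM EDTA, 1mM TCEP, 0.01% Tween-20, 0.1 mg/ml BSA.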

[11] = Primary qHTS for small molecule stabilizers of the endoplasmic reticulum resident proteome: Secreted ER Calcium Modulated Protein (SERCaMP) assay (AID 1508630); settings: SH-SY5Y GLuc-SERCaMP (Gaussia luciferase released on ER calcium loss) secretion, thapsigargin, luminescence; series mostly up to 38.4 µM; further: on the % scale 0 is the no-effect control and ±100 the full control effect
Summary of the method: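 GLuc-SERCaMP-expressing SH-SY5Y cells, pretreated 16 h with compound, are challenged with thapsigargin to empty ER calcium stores; after 4 h, coelenterazine is added directly to the medium and luminescence is imaged.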

[12] = target: Cytochrome P450 1A2 (Homo sapiens) (UniProt P05177); assay: p450-cyp1a2 (AID 410; calls by dose curve; further: potency means the concentration at half of the fitted maximal effect;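 on activity change, negative = inhibition: -100% = full effect of reference inhibitor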); settings: recombinant CYP1A2, luciferin-ME demethylation, luminescence; series mostly up to 57 µM
Summary of the method: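 20nM CYP1A2 with 100uM Luciferin-ME (at Km) in 100mM KPO4; compound preincubated 10 min, NADPH regeneration added, 60 min at room temperature. Luciferin quantified by luminescence after detection reagent; normalized to 57 uM furafylline.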

[13] = target: Mitogen-activated protein kinase 10 (Mus musculus) (UniProt Q61831); assay: JNK3 AlphaScreen Assay (AID 530; active means well fitted curve in either direction with a large enough effect, not every such curve was filed as active); settings: JNK3 lysate, c-Jun phosphorylation; series mostly up to 57.1 µM
Summary of the method: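 Inhibitors reduce antibody binding to phosphorylated biotin-cJun, lowering AlphaScreen luminescence. Lysates from HepG2 cells pre-activated by IL-1beta plus TNF-alpha supplied JNK3; compounds were titrated.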

[14] = target: Cytochrome P450 3A4 (Homo sapiens) (UniProt P08684); assay: qHTS Assay for Inhibitors and Substrates of Cytochrome P450 3A4 (AID 884); settings: recombinant CYP3A4, Luciferin-PPXE luminescence; series mostly up to 57.1 µM; further: nearly all actives have a fitted effect of over 50% in size; further: potency means the concentration at half of the fitted maximal effect
Summary of the method: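 20 nM human CYP3A4 with 25 uM Luciferin-PPXE (at KM) in 200 mM KPO4, preincubated 10 min with compound; NADPH regeneration started a 60 min RT reaction. Luciferin detected by luminescence, normalized to 57 uM ketoconazole as full inhibition.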

[15] = target: Cytochrome P450 3A4 (Homo sapiens) (UniProt P08684); assay: qHTS Assay for Activators of Cytochrome P450 3A4 (AID 885); settings: recombinant CYP3A4, Luciferin-PPXE luminescence, 60 min; series mostly up to 57.1 µM; further: nearly all actives have a fitted effect of over 65% in size; further: potency means the concentration at half of the fitted maximal effect
Summary of the method: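 Quantitative HTS format: compounds preincubated with 20nM human CYP3A4 and Luciferin-PPXE substrate at KM, reaction started by NADPH regeneration, stopped after 60 min, luciferase luminescence read 20 min later.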

[16] = target: Cytochrome P450 2D6 (Homo sapiens) (UniProt P10635); assay: qHTS Assay for Inhibitors and Substrates of Cytochrome P450 2D6 (AID 891); settings: recombinant CYP2D6, luciferin-ME EGE luminescence; series mostly up to 57.1 µM; further: potency means the concentration at half of the fitted maximal effect; nearly all actives have a fitted effect of over 60% in size
Summary of the method: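 Human CYP2D6 (5 nM) with 30 uM Luciferin-ME EGE (at Km) in 100 mM KPO4, compound preincubated 10 min, then NADPH regeneration system for 60 min at room temperature. Luciferin read by luminescence; normalized to 1.43 uM quinidine.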

[17] = target: 3',5'-cyclic-AMP phosphodiesterase 4B (Homo sapiens) (UniProt Q07343); assay: qHTS Assay for Inhibitors of PDE-IV (AID 607; active means well fitted activation curve with a large enough effect in the main read-out, with a control signal flat, not every such curve was filed as active; further: % of control where 0% means no effect); settings: HEK293 ACTOne CNG channel cells, membrane potential fluorescence; series mostly up to 22.9 µM
Summary of the method: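 Live HEK293 cells with a modified cyclic nucleotide-gated (CNG) channel report intracellular cAMP via membrane-potential dye fluorescence (ex 535/em 590 nm). Endogenous PDE-IV was targeted. Compounds were tested at up to 22.9 uM final; RO 20-1724 100 uM served as control.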

[18] = qHTS Assay for Identification of Small Molecule Agonists for Hypoxia Response Element Signaling Pathway (AID 914; active means well fitted activation curve with a large enough effect in the signal ratio, with a control signal flat, not every such curve was filed as active; the % refers to the signal ratio; further: % of control where 0% means no effect); settings: ME-180 (cervical carcinoma) HRE-bla reporter, beta-lactamase ratio, CoCl2, 17 h; activation: hits give high values
Summary of the method: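 Read-out: CCF4 FRET ratio of 460nm to 530nm emission (excitation 405nm) after 2.5 hours at room temperature, taken from HRE-bla ME-180 cells that had been exposed to compound and EC50 CoCl2 for 17 hours.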

Sequence of Cytochrome P450 1A2 (Homo sapiens) (P05177 whole entry, looked up): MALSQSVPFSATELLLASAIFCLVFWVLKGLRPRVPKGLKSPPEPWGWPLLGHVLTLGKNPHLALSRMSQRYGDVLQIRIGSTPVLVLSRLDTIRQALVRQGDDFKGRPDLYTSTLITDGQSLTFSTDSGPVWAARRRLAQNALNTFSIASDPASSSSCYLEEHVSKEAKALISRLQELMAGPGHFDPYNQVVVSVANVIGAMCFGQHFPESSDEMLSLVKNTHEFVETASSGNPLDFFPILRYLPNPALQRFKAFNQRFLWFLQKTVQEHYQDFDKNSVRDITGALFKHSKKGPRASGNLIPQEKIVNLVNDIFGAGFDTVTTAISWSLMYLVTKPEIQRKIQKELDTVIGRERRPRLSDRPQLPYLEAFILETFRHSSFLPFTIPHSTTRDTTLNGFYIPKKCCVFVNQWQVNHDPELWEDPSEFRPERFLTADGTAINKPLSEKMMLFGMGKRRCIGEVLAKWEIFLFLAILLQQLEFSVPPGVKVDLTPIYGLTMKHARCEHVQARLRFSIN
Sequence of Lysosomal acid glucosylceramidase (Homo sapiens) (P04062 whole entry, looked up): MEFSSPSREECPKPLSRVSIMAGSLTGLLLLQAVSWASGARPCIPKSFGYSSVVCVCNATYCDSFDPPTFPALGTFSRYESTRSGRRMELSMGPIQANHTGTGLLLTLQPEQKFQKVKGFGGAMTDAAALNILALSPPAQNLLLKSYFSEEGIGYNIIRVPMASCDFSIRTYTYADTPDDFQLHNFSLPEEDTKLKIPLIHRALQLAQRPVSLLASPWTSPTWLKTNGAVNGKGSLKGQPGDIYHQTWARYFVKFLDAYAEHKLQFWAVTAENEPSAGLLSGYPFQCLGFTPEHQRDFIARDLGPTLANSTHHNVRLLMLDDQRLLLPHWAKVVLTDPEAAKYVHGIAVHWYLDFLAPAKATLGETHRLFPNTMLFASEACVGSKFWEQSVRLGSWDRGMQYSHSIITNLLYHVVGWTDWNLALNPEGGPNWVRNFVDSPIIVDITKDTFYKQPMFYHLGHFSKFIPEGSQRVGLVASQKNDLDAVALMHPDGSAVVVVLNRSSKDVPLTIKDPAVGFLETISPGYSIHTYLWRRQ
Sequence of 3',5'-cyclic-AMP phosphodiesterase 4B (Homo sapiens) (Q07343 whole entry, looked up): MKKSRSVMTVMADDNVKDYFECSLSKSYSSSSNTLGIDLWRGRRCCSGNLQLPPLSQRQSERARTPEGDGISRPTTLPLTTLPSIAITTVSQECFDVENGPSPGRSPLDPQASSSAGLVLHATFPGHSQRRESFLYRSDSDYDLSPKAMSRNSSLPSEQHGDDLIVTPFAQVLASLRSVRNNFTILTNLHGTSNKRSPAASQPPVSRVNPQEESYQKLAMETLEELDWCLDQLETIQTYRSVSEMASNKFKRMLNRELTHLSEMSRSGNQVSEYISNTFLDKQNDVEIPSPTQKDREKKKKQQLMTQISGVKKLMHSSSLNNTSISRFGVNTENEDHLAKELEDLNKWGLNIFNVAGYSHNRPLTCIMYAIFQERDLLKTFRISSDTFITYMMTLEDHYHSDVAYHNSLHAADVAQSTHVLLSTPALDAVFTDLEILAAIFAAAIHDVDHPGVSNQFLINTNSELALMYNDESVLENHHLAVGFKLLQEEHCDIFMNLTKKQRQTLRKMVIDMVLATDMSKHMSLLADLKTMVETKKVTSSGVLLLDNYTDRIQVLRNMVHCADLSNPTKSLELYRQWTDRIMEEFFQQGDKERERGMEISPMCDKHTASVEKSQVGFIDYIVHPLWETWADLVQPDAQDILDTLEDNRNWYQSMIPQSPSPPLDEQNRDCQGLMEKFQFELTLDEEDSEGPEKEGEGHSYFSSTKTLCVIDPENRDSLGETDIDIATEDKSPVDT
Sequence of Glucocorticoid receptor (Homo sapiens) (P04150 whole entry, looked up, the tested form may be a part): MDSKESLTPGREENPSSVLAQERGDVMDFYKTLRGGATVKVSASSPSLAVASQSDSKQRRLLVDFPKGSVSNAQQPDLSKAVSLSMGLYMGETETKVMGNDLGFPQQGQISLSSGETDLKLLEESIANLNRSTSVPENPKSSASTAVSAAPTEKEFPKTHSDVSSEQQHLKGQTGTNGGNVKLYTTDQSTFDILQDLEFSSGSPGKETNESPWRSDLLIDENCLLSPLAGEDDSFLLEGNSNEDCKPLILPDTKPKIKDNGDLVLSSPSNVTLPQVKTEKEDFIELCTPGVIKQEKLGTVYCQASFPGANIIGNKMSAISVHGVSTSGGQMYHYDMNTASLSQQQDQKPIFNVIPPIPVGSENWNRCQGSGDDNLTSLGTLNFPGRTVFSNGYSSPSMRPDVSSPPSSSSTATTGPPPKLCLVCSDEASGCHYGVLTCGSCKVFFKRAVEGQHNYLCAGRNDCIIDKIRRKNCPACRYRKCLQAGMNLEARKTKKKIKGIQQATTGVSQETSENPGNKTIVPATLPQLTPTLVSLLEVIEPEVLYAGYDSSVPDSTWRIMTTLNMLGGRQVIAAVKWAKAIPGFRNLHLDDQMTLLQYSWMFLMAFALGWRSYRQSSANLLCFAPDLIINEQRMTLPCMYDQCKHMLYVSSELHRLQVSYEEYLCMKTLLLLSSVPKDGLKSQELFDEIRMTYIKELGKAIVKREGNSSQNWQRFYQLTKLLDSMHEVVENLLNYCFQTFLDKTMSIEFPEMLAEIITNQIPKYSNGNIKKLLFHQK
Sequence of Ubiquitin carboxyl-terminal hydrolase 1 (Homo sapiens) (O94782 whole entry, looked up): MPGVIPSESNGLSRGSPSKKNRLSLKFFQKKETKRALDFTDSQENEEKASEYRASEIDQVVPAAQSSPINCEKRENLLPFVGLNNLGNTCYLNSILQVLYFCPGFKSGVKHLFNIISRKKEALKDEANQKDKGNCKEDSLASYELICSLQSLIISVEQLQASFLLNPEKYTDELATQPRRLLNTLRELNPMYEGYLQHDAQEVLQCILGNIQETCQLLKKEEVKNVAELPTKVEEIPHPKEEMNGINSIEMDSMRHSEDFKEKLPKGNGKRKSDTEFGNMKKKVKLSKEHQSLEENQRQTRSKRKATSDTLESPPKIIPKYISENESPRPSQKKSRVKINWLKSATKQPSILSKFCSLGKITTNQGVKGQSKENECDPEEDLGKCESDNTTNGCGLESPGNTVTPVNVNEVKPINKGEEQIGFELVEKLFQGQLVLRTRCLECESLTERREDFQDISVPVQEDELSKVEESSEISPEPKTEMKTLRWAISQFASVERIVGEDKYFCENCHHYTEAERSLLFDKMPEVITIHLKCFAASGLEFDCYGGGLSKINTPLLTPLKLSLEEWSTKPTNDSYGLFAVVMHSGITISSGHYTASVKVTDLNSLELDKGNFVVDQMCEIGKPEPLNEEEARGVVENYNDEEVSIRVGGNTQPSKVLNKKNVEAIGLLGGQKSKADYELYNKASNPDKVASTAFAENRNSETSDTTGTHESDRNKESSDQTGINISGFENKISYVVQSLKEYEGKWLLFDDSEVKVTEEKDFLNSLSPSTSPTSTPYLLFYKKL
Sequence of Dual specificity protein kinase CLK4 (Homo sapiens) (Q9HAZ1 whole entry, looked up): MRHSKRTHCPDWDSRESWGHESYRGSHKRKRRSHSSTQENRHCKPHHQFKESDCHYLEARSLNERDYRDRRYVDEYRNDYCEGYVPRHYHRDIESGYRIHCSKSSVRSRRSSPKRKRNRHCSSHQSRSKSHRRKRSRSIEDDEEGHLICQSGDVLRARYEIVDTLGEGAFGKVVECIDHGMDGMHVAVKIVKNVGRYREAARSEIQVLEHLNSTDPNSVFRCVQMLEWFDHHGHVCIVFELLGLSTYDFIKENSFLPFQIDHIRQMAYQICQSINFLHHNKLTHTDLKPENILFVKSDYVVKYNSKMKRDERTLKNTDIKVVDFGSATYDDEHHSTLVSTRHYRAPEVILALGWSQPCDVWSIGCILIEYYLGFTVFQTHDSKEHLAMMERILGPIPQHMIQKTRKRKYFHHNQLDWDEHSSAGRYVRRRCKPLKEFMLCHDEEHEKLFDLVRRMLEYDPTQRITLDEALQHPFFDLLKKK
Sequence of Cytochrome P450 3A4 (Homo sapiens) (P08684 whole entry, looked up): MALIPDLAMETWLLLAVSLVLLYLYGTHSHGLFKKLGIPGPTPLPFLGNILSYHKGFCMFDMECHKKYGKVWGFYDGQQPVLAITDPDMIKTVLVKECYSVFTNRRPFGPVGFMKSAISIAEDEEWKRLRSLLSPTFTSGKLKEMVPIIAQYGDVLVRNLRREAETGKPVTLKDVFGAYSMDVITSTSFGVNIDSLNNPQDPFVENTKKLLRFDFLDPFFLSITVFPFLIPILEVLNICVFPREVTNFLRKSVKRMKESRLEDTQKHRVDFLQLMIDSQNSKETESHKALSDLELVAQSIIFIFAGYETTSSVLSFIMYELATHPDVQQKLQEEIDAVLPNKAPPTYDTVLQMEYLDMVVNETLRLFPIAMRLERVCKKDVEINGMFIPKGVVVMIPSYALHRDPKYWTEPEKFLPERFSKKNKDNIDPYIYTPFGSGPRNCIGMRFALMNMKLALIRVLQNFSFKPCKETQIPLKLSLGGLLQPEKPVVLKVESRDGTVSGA
Sequence of Cytochrome P450 2D6 (Homo sapiens) (P10635 whole entry, looked up): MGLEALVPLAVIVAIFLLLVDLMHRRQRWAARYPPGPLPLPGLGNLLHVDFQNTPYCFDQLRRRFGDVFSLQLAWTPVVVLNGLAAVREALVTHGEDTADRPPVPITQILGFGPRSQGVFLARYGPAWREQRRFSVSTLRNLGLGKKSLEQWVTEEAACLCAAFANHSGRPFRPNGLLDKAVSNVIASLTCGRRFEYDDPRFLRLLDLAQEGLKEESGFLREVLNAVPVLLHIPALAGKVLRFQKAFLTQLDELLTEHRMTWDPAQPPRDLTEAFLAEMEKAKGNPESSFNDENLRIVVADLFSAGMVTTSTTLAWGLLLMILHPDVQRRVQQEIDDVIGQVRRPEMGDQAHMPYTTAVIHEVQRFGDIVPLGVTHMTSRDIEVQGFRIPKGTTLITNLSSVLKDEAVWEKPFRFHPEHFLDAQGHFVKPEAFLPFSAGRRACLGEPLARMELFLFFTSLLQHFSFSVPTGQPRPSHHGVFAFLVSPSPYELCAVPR

Row | SMILES | Potency [1] [µM] | activity change, negative = inhibition [2] [%] | activity change, negative = inhibition [3] [%] | activity, negative = inhibition [4] [%] | Potency [5] [µM] | Potency [6] [µM] | Potency [7] | Potency [8] | Potency [9] | Potency [10] | outcome [11] | Potency [12] | Potency [13] | Potency [14] | Potency [15] | Potency [16] | Potency [17] | activation [18] [%]
1 | COc1cccc(Cn2c(=O)c(-c3cc(F)cc(F)c3)nc3cncnc32)c1 | > 11.4 | 0.277 | 0.731 | -1.76 | > 9.22 | > 46 | inactive | inactive | inactive | inactive | inactive |  |  |  |  |  |  | 
2 | c1cncc(-c2nc(NCc3cccs3)c3ccccc3n2)c1 | > 11.4 | -18.5 |  | 1.18 | > 46 | > 46 | 1.58 µM (active) | 1.26 µM (active) | 2 µM (active) | inactive | inactive | 0.316 µM (active) | inactive | 2 µM (active) | inactive | 6.31 µM (active) |  | 
3 | CN(C)c1ncc2nc(-c3cccs3)c(=O)n(CCc3ccccc3)c2n1 | > 11.4 | 14.4 | 9.39 |  | > 9.22 | > 46 | inactive | inactive | inactive | inactive | inactive | 5.01 µM (active) |  |  |  |  | inactive | 
4 | COCCn1c(=O)c(-c2cc(F)cc(F)c2)nc2cncnc21 | > 11.4 | -5.19 |  | -7.77 | > 9.22 | > 46 | inactive | inactive | inactive | inactive | inactive | 2 µM (active) | inactive |  | inactive |  | inactive | 
5 | COc1cccc(Nc2ncc3nc(-c4cccs4)c(=O)n(Cc4cccs4)c3n2)c1 | > 11.4 | -19.6 |  | -4.04 | > 9.22 | > 46 | inactive | inactive | inactive | 20 µM (active) | inactive | 2 µM (active) | inactive |  |  |  | inactive | 
6 | COc1cccc(Cn2c(=O)c(-c3ccc(Cl)cc3)nc3cnc(N4CCN(C)CC4)nc32)c1 | > 11.4 | 17.8 |  | 4.58 | > 9.22 | > 46 | inactive | inactive | inactive | inactive | inactive | inactive | inactive | inactive | 15.8 µM (active) |  | inactive | 
7 | Cc1noc(C)c1-c1ccc2ncnc(N3CCOCC3)c2c1 | > 11.4 | 11 |  | -8.22 | > 46 | > 46 | 12.6 µM (active) | 7.94 µM (active) | 8.91 µM (active) | inactive | inactive | 12.6 µM (active) | inactive |  | inactive |  | inactive | 
8 | COCCn1c(=O)cnc2cnc(N3CCOCC3)nc21 | > 11.4 | 8.71 | -0.664 | -12.6 | > 9.22 | > 46 | inactive | inactive | inactive | inactive | inactive |  | inactive |  |  |  | inactive | -5.07
9 | Cn1c(=O)c(CCc2ccccc2)nc2cnc(N3CCOCC3)nc21 | > 11.4 | -10.6 | 10.9 | 1.67 | > 9.22 | > 46 | inactive | inactive | inactive | inactive | inactive |  | inactive |  |  |  | inactive | 
10 | COc1cccc(Cn2c(=O)c(-c3ccc(Cl)cc3)nc3cncnc32)c1 | > 11.4 | -9.78 | -4.86 | -0.792 | > 9.22 | > 46 | inactive | inactive | inactive | inactive | inactive |  | inactive |  |  |  |  | 
11 | CN(Cc1ccco1)c1cc(-c2ccccc2C(F)(F)F)ncn1 | > 11.4 | 9.11 | -16.3 | 3.49 | > 46 | > 46 | inactive | inactive | inactive | inactive | inactive |  | inactive |  |  |  | inactive | 
12 | CN(C)C(=O)c1ccc(-c2cncnc2N(C)Cc2ccco2)cc1 | > 11.4 | -9.99 | -12.8 | 3.83 | > 46 | > 46 | inactive | inactive | inactive | inactive | inactive |  | inactive |  |  |  | inactive | 
13 | COc1ccc(-c2nc3cnc(OC)nc3n(-c3ccccc3)c2=O)cc1 | > 11.4 | -6.09 | 10.5 | -1.78 | > 9.22 | > 46 | inactive | inactive | inactive | inactive | inactive |  | inactive |  |  |  | inactive | 
